The list is not random: actives were taken first. Their share in the collection is about 12%.
HP1b chromo inh – inhibitors of HP1-beta chromodomain binding to methylated histone tails; AlphaScreen HP1-beta / biotin-H3K9me3 peptide binding; Potency, µM (highest dose often 114 µM), for inactives: top-dose activity change, negative = inhibition, usual class: inhibitors; AID 540317; 0.56% of 390,000 active; P83916; further: nearly all actives have a fitted effect of over 70% in size
Target sequence (P83916 whole entry, looked up): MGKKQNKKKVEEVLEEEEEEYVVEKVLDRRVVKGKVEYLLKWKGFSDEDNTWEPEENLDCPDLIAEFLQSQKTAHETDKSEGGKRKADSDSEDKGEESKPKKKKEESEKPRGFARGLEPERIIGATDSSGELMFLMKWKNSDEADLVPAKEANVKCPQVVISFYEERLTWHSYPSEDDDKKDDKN
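AlphaScreen: HP1-beta (50 nM) preformed 30 min with biotin-H3(1-18)K9me3 peptide (50 nM) in PBS pH 7.4, 0.01% Tween-20. Compound added for 30 min at RT, then streptavidin donor/nickel chelate acceptor beads (10 ug/mL) for 30 min.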
G9a inh – inhibitors of human histone lysine methyltransferase G9a; G9a H3K9 monomethylation, AlphaScreen, 2 h; Q96KQ7; Potency, µM (highest dose often 102 µM), without a hit: at the top dose activity, negative = inhibition, actives largely listed as inhibitors; 8.8% of 350,000 active; further: on the % scale 0 is the no-effect control and ±100 the full control effect; nearly all actives have a fitted effect of over 75% in size
Target sequence (Q96KQ7 913-1193 limits assumed): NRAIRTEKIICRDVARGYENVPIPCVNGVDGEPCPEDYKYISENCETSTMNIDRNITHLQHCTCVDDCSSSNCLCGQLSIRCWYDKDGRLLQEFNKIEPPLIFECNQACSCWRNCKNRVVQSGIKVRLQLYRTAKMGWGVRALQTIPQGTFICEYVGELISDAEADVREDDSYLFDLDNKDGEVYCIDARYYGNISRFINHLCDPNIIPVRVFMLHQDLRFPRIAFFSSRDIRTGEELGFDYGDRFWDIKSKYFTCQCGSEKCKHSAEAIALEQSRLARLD
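Methyltransferase reactions run at room temperature for 2 h (20 nM enzyme, 500 nM biotin-H3K9 peptide, 20 uM SAM) after a 15 min compound preincubation; product detected by AlphaScreen beads and anti-H3K9me1 antibody.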
L3MBTL1 inh – inhibitors of human L3MBTL1; AlphaScreen L3MBTL1–H3K9me1 peptide binding; Q9Y468; 0.66% of 230,000 active; Potency, µM (series often up to 57.1 µM), inactives show top-dose activity, negative = inhibition, actives largely listed as inhibitors; AID 485360; further: on the % scale 0 is the no-effect control and ±100 the full control effect; nearly all actives have a fitted effect of over 60% in size
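AlphaScreen proximity signal between nickel-chelate acceptor and streptavidin donor beads (final 10 ug/mL) reports binding of 50 nM L3MBTL1 to 75 nM biotin-H3 K9me1 peptide; complex incubated with compounds 30 min at room temperature; cefsulodin titration as control.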
Sfp inh – Sfp phosphopantetheinyl transferase inhibition. Q9F4F7. Biochemical Sfp PPTase activity, qHTS. Potency, µM, inactives show largest response in the series, negative = inhibition, actives largely listed as inhibitors. 3.5% of 310,000 active;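 further: the enzyme is Sfp with the accession as filed and its product quenches rhodamine fluorescence; 0% = enzyme reaction without inhibitor and -100% = no enzyme wells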
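Compounds were incubated with enzyme (final 15 nM) for 15 min at room temperature before substrate addition started the reaction. Fluorescence at 525 nm excitation, 598 nm emission was recorded immediately and after 30 minutes.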
JMJD2A Tudor inh – blocks the human JMJD2A Tudor domain. 4.4% of 390,000 active. Potency, µM (titrated, usually from 114 µM), inactives show at the highest dose activity change, negative = inhibition, most hits filed as inhibitors. AlphaScreen JMJD2A-Tudor / H3K4me3 peptide binding; further: on the % scale 0 is the no-effect control and ±100 the full control effect; nearly all actives have a fitted effect of over 50% in size
BAZ2B inh – blocks human BAZ2B; Q9UIF8; 4.4% of 360,000 active; AlphaScreen BAZ2B-H3K14Ac peptide displacement; Potency, µM (doses to about 114 µM), inactives show top-dose activity change, negative = inhibition, most hits filed as inhibitors; further: on the % scale 0 is the no-effect control and ±100 the full control effect; nearly all actives have a fitted effect of over 60% in size
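Compounds, titrated to a top concentration of 110 uM, were incubated 30 min at room temperature with preformed BAZ2B/acetyl-K14 H3 peptide complex (50 nM each). Proximity signal was measured by AlphaScreen after 20 min with beads.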
The depositor's hits bear a star; ? = inconclusive; . = no result shown; ! = not active in a repeat; [ ] = another dose, or the depositor's remark. The call rests on the fitted dose curve; in most records, active means well fitted curve in the direction sought with a large enough effect; inconclusive means small, poorly fitted or top-dose-only effect, or another doubt; inactive means no such curve, though single readings can be large; an effect the other way counts as inactive or inconclusive. Potency means the concentration at half of the fitted maximal effect.

SMILES	HP1b chromo inh	G9a inh	L3MBTL1 inh	Sfp inh	JMJD2A Tudor inh	BAZ2B inh
Nc1ccc(C#Cc2ccccc2)cc1	6%	38%[59 µM]	5%	20%	-6%	-5%
COC(=O)c1cccc(NC(=O)c2nsc3ccccc23)c1	31%	4.5µM*	.	.	-2%	19%
FC(F)(F)c1nc(N2CCCC2)ncc1-c1nnnn1-c1ccc(Cl)cc1	118%	23%	.	-8%	14%	18%
CC1=C(C(=O)Nc2ccc(C(=O)N3CCN(c4cccc(Cl)c4)CC3)cc2)SCCO1	-7%	45µM*	.	-5%	?	?
C=CCN=C1N[C@@H](c2cccc(C(F)(F)F)c2)C(C(=O)OC)=C(C)N1CC	32%	28µM*!	12%	12%	?	?
C/C(CC(=O)NC1CCCC1)=N\NC(=O)C1CCCCC1	29%	6%	8%	11%	1%	-16%
Cc1ccc(C(=O)c2c3ccc(N)cc3nn2CCC(N)=O)cc1	13%	45µM*	-9%	-17%	?	?
O=C(c1ccc(Cl)cc1Cl)N1CCC(c2nc3c(nnn3Cc3ccco3)c(=O)[nH]2)CC1	11%	45µM*	-6%	-22%	-10%	-7%
CN1C(=O)/C(=C/c2ccc(O)c([N+](=O)[O-])c2)N(C)C1=S	-35%	.	-11%	?	?	22%
CC(C)C(=O)c1cc2c(cc1NC(=O)Nc1cccc3ccccc13)OCCO2	.	5%[59 µM]	.	16%	.	12%
C(=N\N1CCN(C(c2ccccc2)c2ccccc2)CC1)/c1ccc2c(c1)OCO2	?	?	-7%	-11%	22µM*	?
COc1cc([N+](=O)[O-])ccc1NC(=S)Nc1cccc(C(=O)O)c1	-9%	10µM*	-2%	?	-15%	-27%
CCOc1ccccc1NC(=O)COc1coc(CN2CCCc3ccccc32)cc1=O	-20%	50µM*	-21%	.	?	?
Cc1cc(C)nc(Nc2cccc(C(F)(F)F)c2)n1	39%	50µM*	5%	6%	-3%	8%
Cc1ccc(N=C2NC(=O)/C(=C/c3cccn3C)S2)cc1C	10%	-4%	-8%	14%	-25%	-13%
CCCC1OC2C[C@@H]3[C@H]4CCC5=CC(=O)C=C[C@]5(C)[C@H]4C(O)C[C@]3(C)[C@]2(C(=O)CO)O1 (stereo partly specified)	56%	.	.	.	-6%	.
CCOC(=O)c1ccc(N2C(=O)c3[nH]nc(-c4ccc(C)cc4)c3C2c2ccc(O)c(OCC)c2)cc1 (stereo unspecified)	6%	-29%[59 µM]	.	.	-29%	.
COC(=O)c1sc(=S)n(-c2ccccc2OC)c1N	15%	35µM*	-10%	12%	44%	-6%
CCOC(=O)c1sc(=S)n(-c2ccccc2OC)c1N	?	?	-7%	-63%	?	?
CC1CN(CCCCSc2ccc(Cl)cc2)CC(C)O1 (stereo unspecified)	?	22µM*	3%	-12%	18µM*	?
CC(C)(C)c1ccc(C2=NC(C)(C)N(CC(=O)Nc3ccc(F)c(F)c3)C2=O)cc1	36%	5%[59 µM]	.	.	-3%	-6%
Cc1cccc(-c2cc3nc4c(c(N5CCOCC5)n3n2)CCCC4)c1	108%	-28%[59 µM]	39%	?	10%	42%
COc1ccc(NC2CCCN(C(=O)c3ccc4[nH]c(C)c(C)c4c3)C2)cc1OC (stereo unspecified)	-8%	.	.	0%	?	45µM*
NC(=O)CSc1nnc(Cn2c(=O)sc3ccccc32)n1-c1ccccc1	36%	-8%[59 µM]	6%	23%	-13%	0%
COc1cc(NC(=O)c2ccccc2)c(C)cc1NC(=O)CC(CC(=O)O)c1ccccc1 (stereo unspecified)	5%	8%	.	14%	-3%	-16%

Assay outcomes from PubChem.
